The record followed here is ChEMBL document CHEMBL3988442, “University of Dundee, Small-Polar-MMV Screening Library” (2021).

Holding throughout (set-up): scale not given: direction of the effect not stated beside the values
Assay [1] addresses Protein translocase subunit SecA (Escherichia coli (strain K12)) (UniProt P10408). Description: Assay to Identify E. coli SecA ATPase Inhibitors. In kind it is functional. The settings on record: 30 µM.
Assay [2] has as its target T1, Ubiquitin-activating enzyme e1, putative (Leishmania donovani (strain BPK282A1)) (UniProt E9BSI1).
T1 sequence (whole entry): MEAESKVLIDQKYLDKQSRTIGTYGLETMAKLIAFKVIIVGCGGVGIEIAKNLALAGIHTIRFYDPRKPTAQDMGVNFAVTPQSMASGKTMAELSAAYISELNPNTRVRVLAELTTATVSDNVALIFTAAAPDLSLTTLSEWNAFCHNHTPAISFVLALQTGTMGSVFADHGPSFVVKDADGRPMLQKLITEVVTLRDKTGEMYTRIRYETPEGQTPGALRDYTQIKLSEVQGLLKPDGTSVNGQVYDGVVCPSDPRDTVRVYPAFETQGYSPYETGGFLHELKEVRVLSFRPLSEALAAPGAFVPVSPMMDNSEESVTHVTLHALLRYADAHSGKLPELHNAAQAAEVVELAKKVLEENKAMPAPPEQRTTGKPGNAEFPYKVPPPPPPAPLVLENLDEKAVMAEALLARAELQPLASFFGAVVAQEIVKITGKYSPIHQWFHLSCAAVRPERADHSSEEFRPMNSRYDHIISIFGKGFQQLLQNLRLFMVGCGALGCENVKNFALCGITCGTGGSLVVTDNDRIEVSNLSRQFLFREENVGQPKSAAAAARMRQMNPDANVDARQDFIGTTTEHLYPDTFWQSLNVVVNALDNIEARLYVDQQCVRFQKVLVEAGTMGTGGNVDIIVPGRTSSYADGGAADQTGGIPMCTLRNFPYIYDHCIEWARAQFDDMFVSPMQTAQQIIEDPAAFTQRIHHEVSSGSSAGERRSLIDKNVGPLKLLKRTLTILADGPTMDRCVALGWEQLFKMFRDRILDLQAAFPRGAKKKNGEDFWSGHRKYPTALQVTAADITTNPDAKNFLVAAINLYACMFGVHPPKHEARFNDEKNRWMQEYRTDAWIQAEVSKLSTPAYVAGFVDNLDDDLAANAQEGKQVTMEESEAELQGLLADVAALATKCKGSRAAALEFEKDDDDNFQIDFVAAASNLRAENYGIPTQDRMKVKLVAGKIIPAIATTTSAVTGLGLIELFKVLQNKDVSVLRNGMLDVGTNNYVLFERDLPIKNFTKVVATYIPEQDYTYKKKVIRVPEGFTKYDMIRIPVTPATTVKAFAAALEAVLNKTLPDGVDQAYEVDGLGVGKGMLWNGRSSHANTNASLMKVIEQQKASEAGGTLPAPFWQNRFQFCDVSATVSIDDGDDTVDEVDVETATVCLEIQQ
Description: Leishmania donovani Ubiquitin Activating Enzyme (LdE1). The assay is classed as functional. The settings on record: 30 µM.

For assay [3], the target named is AMP-activated protein kinase, AMPK (Homo sapiens) (UniProt P54646+O43741+P54619+Q9UGJ0+Q9Y478+Q13131+Q9UGI9). Description: AMP-dependent Kinase enzyme assay. An in vitro enzyme assay that detects ADP turnover that is directly proportional to AMPK activity. This uses naive AMPK that is activated during the assay with MK-8722. As to conditions: 30 µM. The assay is classed as functional.

Assay [4] addresses Sialic acid-binding Ig-like lectin 9 (Homo sapiens) (UniProt Q9Y336). As to the kind of experiment: Hs-Siglec9 ALPHAscreen SOP 20170721. The settings on record: 10 µM.
Assay [5] has as its system Trypanosoma cruzi. As to the kind of experiment: Trypanosoma cruzi phosphomannomutase and mannose-1-phosphate guanylyltransferase assay. The assay is classed as functional. As to conditions: 10 µM.
For assay [6], the target named is T2, Arginase-2, mitochondrial (Homo sapiens) (UniProt P78540).
T2 sequence (whole entry): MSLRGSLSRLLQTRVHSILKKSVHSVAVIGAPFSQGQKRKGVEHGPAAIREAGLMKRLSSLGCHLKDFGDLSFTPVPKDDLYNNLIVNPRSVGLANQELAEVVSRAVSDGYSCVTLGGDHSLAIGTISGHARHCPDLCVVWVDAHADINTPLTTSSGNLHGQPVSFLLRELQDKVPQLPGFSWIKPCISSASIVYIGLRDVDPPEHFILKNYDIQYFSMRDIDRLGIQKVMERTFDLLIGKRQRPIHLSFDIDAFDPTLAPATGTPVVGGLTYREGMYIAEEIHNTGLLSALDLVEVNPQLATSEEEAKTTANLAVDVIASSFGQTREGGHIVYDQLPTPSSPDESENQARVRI
As to the kind of experiment: in vitro enzyme assay to detect the production of urea directly proportional to the activity of Arginase II. Note: in the data most compounds retested in dose-response had high values. The assay is classed as functional. As to conditions: 33.3 µM.

For assay [7], the target named is T3, Proteasome subunit beta (Trypanosoma cruzi) (UniProt O96673).
T3 sequence (whole entry): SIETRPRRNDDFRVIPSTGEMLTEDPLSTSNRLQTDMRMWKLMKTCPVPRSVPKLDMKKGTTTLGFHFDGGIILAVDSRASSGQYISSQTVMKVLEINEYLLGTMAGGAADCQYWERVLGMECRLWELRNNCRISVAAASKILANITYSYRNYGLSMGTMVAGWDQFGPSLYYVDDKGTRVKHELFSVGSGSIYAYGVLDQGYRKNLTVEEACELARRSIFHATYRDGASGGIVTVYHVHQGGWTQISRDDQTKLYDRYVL
Description: Trypanosoma cruzi proteasome chymotrypsin-like activity (TcProtChymo) assay. Note: in the data most compounds retested in dose-response had high values. In kind it is functional. The settings on record: 9.37 µM.

For assay [8], the species on record is Homo sapiens. As to the kind of experiment: To identify inhibition of the IFN signalling (Jak-Stat) pathway via expression of an eGFP reporter gene under the control of an IFN-stimulated response element (ISRE) containing MxA promoter. In kind it is functional. As to conditions: 30 µM. A general note: In a reporter assay the amount or activity of a reporter protein is the signal.

Assay [9] deals with T4, Tyrosyl-tRNA synthetase, putative (Trypanosoma cruzi (strain CL Brener)) (UniProt Q4DSP6).
T4 sequence (whole entry): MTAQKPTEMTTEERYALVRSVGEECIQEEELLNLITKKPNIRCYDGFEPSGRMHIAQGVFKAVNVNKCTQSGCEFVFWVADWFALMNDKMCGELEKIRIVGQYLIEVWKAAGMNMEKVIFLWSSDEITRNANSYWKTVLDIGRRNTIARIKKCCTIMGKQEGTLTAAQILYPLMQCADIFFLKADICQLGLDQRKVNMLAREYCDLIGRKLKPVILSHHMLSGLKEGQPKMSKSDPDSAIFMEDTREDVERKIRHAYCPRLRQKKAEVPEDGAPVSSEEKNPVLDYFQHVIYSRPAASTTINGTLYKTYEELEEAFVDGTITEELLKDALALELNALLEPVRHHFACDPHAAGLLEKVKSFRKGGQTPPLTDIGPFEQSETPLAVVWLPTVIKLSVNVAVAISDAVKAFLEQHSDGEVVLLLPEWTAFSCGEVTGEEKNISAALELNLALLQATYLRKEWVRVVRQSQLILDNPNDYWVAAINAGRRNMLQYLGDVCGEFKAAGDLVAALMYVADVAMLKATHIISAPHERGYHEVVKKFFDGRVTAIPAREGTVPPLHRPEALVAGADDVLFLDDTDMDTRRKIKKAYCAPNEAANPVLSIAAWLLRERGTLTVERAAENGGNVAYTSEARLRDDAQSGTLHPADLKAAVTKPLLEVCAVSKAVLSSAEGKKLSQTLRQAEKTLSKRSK
As to the kind of experiment: Trypanosoma cruzi tyrosyl tRNA synthetase (TcYRS) _High Tyrosine SOP. Note: in the data most compounds retested in dose-response had high values. The assay is classed as functional. The settings on record: 30 µM.

Assay [10] addresses T4, Tyrosyl-tRNA synthetase, putative (Trypanosoma cruzi (strain CL Brener)). Description: Trypanosoma cruzi tyrosyl tRNA synthetase (TcYRS) SOP. As to conditions: 30 µM. The assay is classed as functional.
Assay [11] deals with Chromo domain-containing protein 1 (Saccharomyces cerevisiae (strain ATCC 204508 / S288c) (Baker's yeast)) (UniProt P32657). As to the kind of experiment: ScCHD-1 Enzyme Inhibition Assay. Note: in the data most compounds retested in dose-response had high values. The settings on record: 30 µM. In kind it is functional.

For some of these results: Results with a measured potency or affinity are listed apart.

Chain of Chromo domain-containing protein 1 (Saccharomyces cerevisiae (strain ATCC 204508 / S288c) (Baker's yeast)) (P32657 whole entry, the tested form may be a part): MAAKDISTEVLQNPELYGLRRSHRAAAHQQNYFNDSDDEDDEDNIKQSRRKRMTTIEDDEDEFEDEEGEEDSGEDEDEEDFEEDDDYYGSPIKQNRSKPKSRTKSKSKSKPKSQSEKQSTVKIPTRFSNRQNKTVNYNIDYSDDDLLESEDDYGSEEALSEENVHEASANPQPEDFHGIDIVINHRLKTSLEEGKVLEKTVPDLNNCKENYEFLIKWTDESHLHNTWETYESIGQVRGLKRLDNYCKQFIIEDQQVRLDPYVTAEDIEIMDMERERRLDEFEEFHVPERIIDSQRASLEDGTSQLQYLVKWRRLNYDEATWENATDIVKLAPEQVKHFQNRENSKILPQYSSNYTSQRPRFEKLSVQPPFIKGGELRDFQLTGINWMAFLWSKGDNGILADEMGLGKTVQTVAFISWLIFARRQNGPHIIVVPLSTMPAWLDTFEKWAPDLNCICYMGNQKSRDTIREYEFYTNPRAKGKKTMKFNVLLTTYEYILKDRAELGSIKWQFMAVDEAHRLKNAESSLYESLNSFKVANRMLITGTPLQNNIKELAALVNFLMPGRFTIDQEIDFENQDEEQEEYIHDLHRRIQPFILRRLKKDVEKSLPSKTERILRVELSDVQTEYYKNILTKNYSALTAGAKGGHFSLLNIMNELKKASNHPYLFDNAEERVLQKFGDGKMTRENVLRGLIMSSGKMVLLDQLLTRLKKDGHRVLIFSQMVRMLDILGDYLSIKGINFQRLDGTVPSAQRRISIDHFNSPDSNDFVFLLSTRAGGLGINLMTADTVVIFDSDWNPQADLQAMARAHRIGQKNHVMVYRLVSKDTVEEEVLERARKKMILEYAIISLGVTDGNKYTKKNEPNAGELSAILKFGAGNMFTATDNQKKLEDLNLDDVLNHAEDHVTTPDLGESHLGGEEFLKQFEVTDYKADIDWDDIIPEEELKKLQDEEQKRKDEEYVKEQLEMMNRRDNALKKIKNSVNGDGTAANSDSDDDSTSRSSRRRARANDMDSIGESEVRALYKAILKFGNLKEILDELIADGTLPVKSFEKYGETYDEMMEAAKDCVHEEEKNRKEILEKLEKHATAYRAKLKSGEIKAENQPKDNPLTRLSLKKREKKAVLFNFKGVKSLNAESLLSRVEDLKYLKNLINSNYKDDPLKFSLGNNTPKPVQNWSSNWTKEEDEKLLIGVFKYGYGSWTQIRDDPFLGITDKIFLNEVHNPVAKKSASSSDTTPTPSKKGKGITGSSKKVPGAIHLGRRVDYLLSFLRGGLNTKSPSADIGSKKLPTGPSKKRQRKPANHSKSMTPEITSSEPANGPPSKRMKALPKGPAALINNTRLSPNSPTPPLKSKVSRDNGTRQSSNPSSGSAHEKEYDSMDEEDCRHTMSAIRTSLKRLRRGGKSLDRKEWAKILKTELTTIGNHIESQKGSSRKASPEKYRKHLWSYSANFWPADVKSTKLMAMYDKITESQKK
Chain of Sialic acid-binding Ig-like lectin 9 (Homo sapiens) (Q9Y336 whole entry): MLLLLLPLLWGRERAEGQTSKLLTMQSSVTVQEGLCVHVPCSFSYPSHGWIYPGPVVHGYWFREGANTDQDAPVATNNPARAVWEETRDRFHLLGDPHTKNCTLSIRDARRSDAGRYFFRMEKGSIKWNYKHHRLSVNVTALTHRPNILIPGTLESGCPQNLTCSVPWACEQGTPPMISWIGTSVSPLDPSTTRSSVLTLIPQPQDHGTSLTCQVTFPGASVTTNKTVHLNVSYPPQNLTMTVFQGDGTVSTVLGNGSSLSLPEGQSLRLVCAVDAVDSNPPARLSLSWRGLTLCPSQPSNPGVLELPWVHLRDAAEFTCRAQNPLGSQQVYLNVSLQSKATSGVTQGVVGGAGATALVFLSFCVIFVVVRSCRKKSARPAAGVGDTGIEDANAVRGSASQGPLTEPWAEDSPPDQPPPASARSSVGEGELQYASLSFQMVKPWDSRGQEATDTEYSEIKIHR
Chain of Protein translocase subunit SecA (Escherichia coli (strain K12)) (P10408 whole entry): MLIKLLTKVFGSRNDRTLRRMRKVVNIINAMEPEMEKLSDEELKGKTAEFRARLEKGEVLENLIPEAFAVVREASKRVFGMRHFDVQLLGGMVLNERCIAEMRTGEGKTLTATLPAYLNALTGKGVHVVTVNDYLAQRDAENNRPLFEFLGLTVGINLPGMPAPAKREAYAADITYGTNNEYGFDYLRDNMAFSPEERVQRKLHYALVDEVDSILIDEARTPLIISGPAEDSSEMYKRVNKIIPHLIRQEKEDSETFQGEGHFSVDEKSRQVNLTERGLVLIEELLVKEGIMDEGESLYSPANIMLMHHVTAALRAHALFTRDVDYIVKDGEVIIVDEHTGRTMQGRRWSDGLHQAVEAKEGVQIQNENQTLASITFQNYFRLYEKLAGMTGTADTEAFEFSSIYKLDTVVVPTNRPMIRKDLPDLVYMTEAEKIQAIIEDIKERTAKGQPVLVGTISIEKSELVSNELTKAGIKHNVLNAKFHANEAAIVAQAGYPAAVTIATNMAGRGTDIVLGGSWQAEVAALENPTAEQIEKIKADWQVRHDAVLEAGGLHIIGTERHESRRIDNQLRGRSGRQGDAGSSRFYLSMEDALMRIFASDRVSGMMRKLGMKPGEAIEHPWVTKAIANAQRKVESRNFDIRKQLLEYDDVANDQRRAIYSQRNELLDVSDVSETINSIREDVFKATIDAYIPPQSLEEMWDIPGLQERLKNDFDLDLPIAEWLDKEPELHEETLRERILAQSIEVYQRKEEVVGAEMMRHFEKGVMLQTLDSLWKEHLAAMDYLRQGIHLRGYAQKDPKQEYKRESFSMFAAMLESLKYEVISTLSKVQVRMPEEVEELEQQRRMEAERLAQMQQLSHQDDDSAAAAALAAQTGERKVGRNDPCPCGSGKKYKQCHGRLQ

Regarding `CC(NC(=O)COc1ccc(F)cc1)c1nnc2n1CCCCC2` (stereo not drawn), the Percent Effect in [1] is -3.7%; in assay [2] it was 16.2%; in [3], -13.2%; in assay [4], 13.2%; in assay [5], 5.19%; in [6] it was -8.02%. For the same compound, the Percent Effect in [7] was 0.36%; in assay [8] it was 0.906%; in assay [9] it was 4.43%; in assay [10], 18.5%; in assay [11], -14.6%.
Consider `CCn1c(C)nnc1CN(C)C1CCN(Cc2nccn2C)C1` (stereo not drawn), for which the Percent Effect was 2.98% in assay [1]; 10.8% in assay [2]; -6.53% in assay [3]; -4.6% in assay [4]; -8.7% in assay [5]; 2.23% in [6]. In addition, the Percent Effect in assay [7] is 11.8%; in assay [8], 16.4%; in assay [9], 9.68%; in [10], 16.1%; in assay [11] it was -3.99%.
With `c1cnnc(N2CCCC2CNCc2cc[nH]n2)c1` (stereo not drawn), the Percent Effect is -2.52% in [1]; 0% in assay [2]; 4.85% in assay [3]; -5.55% in assay [4]; 4.89% in assay [5]; 3.45% in assay [6]. Further, the Percent Effect is -1.34% in assay [7]; -3.22% in [8]; 1.47% in [9]; 7.32% in assay [10]; -6.65% in assay [11].
Consider `CC(NC(=O)c1ccc2c(c1)OCC(=O)N2)c1ccccc1F` (stereo not drawn), for which the Percent Effect in assay [1] was -5.46%; in [2] it was 18.4%; in assay [3], 22%; in [4] it was 2%; in [5], 1.03%; in assay [6] it was -0.719%. The Percent Effect was 9.39% in assay [7]; -9.89% in assay [8]; 10.3% in [9]; 18.5% in assay [10]; -4.32% in [11].
`CN1CCC(c2cccc(Cc3ccc(F)cc3)n2)CC1`: the Percent Effect in [1] is -4.16%; in assay [2], -1.35%; in [3], 11.1%; in [4] it was -2.02%; in assay [5], 0.395%; in assay [6] it was -6.26%. The Percent Effect in assay [7] was 6.08%; in assay [8], 2.47%; in [9], 2.15%; in [10] it was -1.3%; in [11], -7.17%.
`CNC(=O)[C@@]12CCC3(CCN(S(C)(=O)=O)CC3)[C@@H]1CN(S(C)(=O)=O)C2`: the Percent Effect in assay [1] was -2.26%; in [2] it was 13.5%; in assay [3], -10.4%; in assay [4], 2.21%; in [5], -3.81%; in [6], 0.248%. The Percent Effect was 6.78% in assay [7]; 9.73% in assay [8]; 1.07% in [9]; 11.1% in assay [10]; 1.21% in assay [11].
With `CNC(=O)CS(=O)(=O)C1CCN(S(=O)(=O)C2CC2)CC1`, the Percent Effect in assay [1] was -3.71%; in [2], 0%; in assay [3], -0.0113%; in assay [4], -2.43%; in assay [5] it was 0.979%; in assay [6] it was 1.36%. Besides, the Percent Effect in assay [7] is 4.79%; in assay [8] it was 3.03%; in assay [9], 3.23%; in assay [10] it was 5%; in assay [11], -0.451%.
Turning to `CCc1cc(NC2CCN(S(C)(=O)=O)CC2)n2nc(C)c(C)c2n1`, the Percent Effect in [1] was 0.159%; in assay [2], 4.17%; in assay [3] it was 4.89%; in assay [4], -1.11%; in assay [5] it was -4.37%; in [6] it was -2.21%. In addition, the Percent Effect in [7] was 22.6%; in assay [8] it was 5.75%; in assay [9], -10.5%; in [10] it was 2.56%; in [11] it was -1.42%.
